Measurements: PubChem BioAssay AID1159506 (National Center for Advancing Translational Sciences (NCATS), 2015)
The full ranking holds about 59,000 sequences; the median of the read-out is about -0.00055, and the lowest 2% start at about -2. This is one part of a sample in which the lowest values are shown more often than they occur.

Assay: Identification of proteins required for the processing of the EWS-FLI1 nascent transcript;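 note: robust z of luciferase light less the median z of siRNAs with the same seed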
Conditions: TC32 Ewing sarcoma NR0B1-luc vs CMV-luc (EWS-FLI1 target promoter against control promoter), 48 h; screened at 20 nM (by protocol)
Method in brief: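 Parallel TC32-NR0B1-luc and TC32-CMV-luc reverse transfections with 20 nM siRNA in RPMI-1640/10% FBS, luciferase measured 48 h later. Seed-adjusted z-scores from normalized, z-score-MAD transformed data; AllStars negative and siGL4 controls on each plate.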

| Sequence | seed-corrected z-score |
| --- | --- |
| UCUUCGAACUGAAUGAGUG against ME2 | 0.165 |
| UUAGCUAGAGUUUUCAACC against MLLT11 | 0.312 |
| UUUGAGUACUCCAAGAUGU against C20orf96 | 0.627 |
| UAUAUCAAAAUCCACUCGC against NDUFAF6 | 1.27 |
| UGAUGUCCAACACCAGUCC against ADCY3 | 1.37 |
| AAAGCUGGAAUAAAUAGUC against DLX5 | -0.397 |
| AAACGAAACAUGACGACAC against RSG1 | -0.0435 |
| UUCCGGAUAGCCUACAUCC against USP36 | -0.445 |
| UCUAUGUCGGGAUCGGUGC against LINC00467 | 0.416 |
| UAGUGAUAGAUACUGUUCC against HGF | -0.568 |
| UAUACUUCCCAAGAAGUCC against FAM217B | 0.596 |
| UAUGAUCGAACUUUUUGAG against RSG1 | -2.03 |
| UUGUAGACGAGCUGGAUGC against ADAMTSL5 | -0.759 |
| UUUCUGUCCAGCAUAUGUA against SSU72 | -0.804 |
| AUCUUUAGAACAUCGGUGG against SLC25A14 | -0.984 |
| UUGGUAGAUAUGAUCUUCG against TCEA3 | 0.375 |
| AUCCGCAUCAGUAACAUUG against CASQ1 | -0.835 |
| GAAGGUGCAGAUCUGUUUG against SCX | -2.92 |
| UCUCCUAUAGGACCUGUGC against MGAM | -0.17 |
| ACAGCACCUAGCAUGAUUG against HIGD1B | 1.03 |
| UUCGGUUGAACCUUGUCUG against ORC2 | -0.39 |
| UAUUGUUCCGUCAUGCACU against PTGDS | 0.165 |
| UCACUUUGAACUUUCCGGC against SCP2D1 | -1.27 |

| Sequence | seed-corrected z-score |
| --- | --- |
| UUUAUCACCAGGUUAAGCC against GLUD1 | -0.205 |
| UUUUGGGCCUCUGAACUCC against LCE1B | 0.31 |
| UUUCGGUACUCGGUUAACC against EIF3FP3 | 0.962 |
| UUCCCUCUUUGGGUCUUCC against SNX11 | 0.0123 |
| UGUAUUAUCGUGUCCGAGC against CTNNBL1 | -0.748 |
| AUAGGUGCAAGGCUUGUGC against C1orf56 | -2.01 |
| UACAUUGUAGCAGAUGUUG against ACSS2 | -0.36 |
| UCAGUAUCCAGGUCAGUGC against LEMD2 | 0.794 |
| UUUCAUCUGAAGACAGGAC against DDIT3 | -1.09 |
| AAACUGUGCAAAAGUCUCU against APCDD1L-AS1 | -0.722 |
| UUCAUUAGCACAUAAGCGG against HENMT1 | 0.665 |
| UAAUCUAAUCCUUCUAAAG against PCDHGA7 | 1.3 |
| UUCUUCAUUCCUGCUAGGC against EEF1B2P5 | -0.108 |
| UCUCGGUCGAUGAAGUACC against KCTD7 | -3.05 |
| UGAUCUACUAUGGUCCCUC against CPSF6 | 0.287 |
| UCUUCUUAGACCUUUCGGG against PRPF38A | -2.28 |
| UGGUGUAACUUCAACAUCG against ATP13A4 | -2.09 |
| UAACUUAUCUAAACUACUC against SPAG9 | -0.547 |
| UUCUUGUAGUCCUCUAGGC against FZD8 | 0.236 |
| AAUUCCAGAAUUACAGGCU against PRAC1 | -0.113 |
| UGGAGUAAGAGCUAUACGC against CYTIP | -0.125 |
| UAUAUGUCCGGGCGUGUUC against MAPK11 | 0.187 |
| UAGGAUUACAGCAAUCAUC against 11-Mar | 0.0159 |

| Sequence | seed-corrected z-score |
| --- | --- |
| UAAGCUGCGUGUUUUUAUC against TRIM14 | -2.45 |
| UUUGUCAGAAAACGCAUCC against GPR149 | -2.76 |
| UACGUAAGAAAUAGGAACG against OR6C76 | -2.11 |
| UACCGUGACAAAAUAAGUG against LOC728175 | 0.818 |
| UAUUUCACAACAGGCACCG against MYO1C | -2.29 |
| UUUGGAGAACUCCCUGGGC against FLYWCH1 | -0.00776 |
| UUGUCGUUCAGCAAACUCC against ASCC2 | -2.07 |
| UAGACGAUAAGACUCUUUC against NCOA7 | -0.339 |
| UAGGUUACGUGUCCAGAGG against NR2F6 | -0.85 |
| UAGUCAACGUUGGACACGG against PRR22 | 0.319 |
| UCAUAGGUCACAAAGGUGC against KIF9 | 0.0712 |
| UUUGGAAUCCUUUACUUGG against GLE1 | 0.251 |
| UUCUUAUCAGCAGCUAGUC against CKAP5 | -2.74 |
| UAGAAAUCUACAAUCUUGU against NR2C2AP | -0.785 |
| UUAUAAAAUUUGGUGAUGG against CNNM2 | -2.17 |
| UUGAGUUUGAUGCCGCUGC against MKNK2 | -0.331 |
| UGUUGUAGCACUCCAACGC against PRKDC | -4.34 |
| AAAUCCUCCAAACAUGUGC against ZNRF2 | -0.0777 |
| UAUCUUUAUCAAAACCUCG against EFCAB1 | -0.824 |
| UUAGUACAGAUGCAGUUCU against OR56A5 | -14.6 |
| AUUCUUAUCCAUCCGAUCC against CTTN | -0.272 |
| AAAACGACUCUUCAUACUG against CLRN2 | -1.29 |
| UAGCUUGAUAAUAACCAGC against EMC8 | 0.529 |

| Sequence | seed-corrected z-score |
| --- | --- |
| UGUUAGGUAAGGCUAGGUC against UTS2B | 0.63 |
| UUCUGAGUAAUCUACAAUG against RHOT1 | 0.1 |
| UGUCAUGCAAUAAGAAUCU against NLGN4Y | 0.297 |
| UCCCAGUUGUGGAUGAUCC against PLEKHM1 | -0.204 |
| UAAGUCAGGAUAUUCGCUC against CRELD2 | -1.22 |
| AUAGCAAUCAUAUUCACGG against LIG4 | -0.537 |
| AAAGUUGCUGGUGUGCUCC against NUTM1 | -1.38 |
| UUUGCUACAGAAUUGCUUG against ANAPC16 | -1.17 |
| UCCAGUUCUUUCUUGGUCG against GTPBP6 | 0.447 |
| UGCUGGAUCAGGGAGAUAG against TRPM2 | -2.19 |
| AAACUUCACUGUUACUUGG against LYSMD1 | -0.262 |
| AACUGAUUAAAAUCAGAGG against PIGG | 0.269 |
| UUUGGUUGAAGGGACCCUC against OR1J2 | 0.501 |
| UGGUAUUCAAAAUAGUCGC against TLK1 | -0.673 |
| UCCAUUCCUAUACUAGUCC against ABCG2 | -0.43 |
| UUUGCGACAAAACAGUUUG against DEPTOR | 0.125 |
| UAAGCACGAACAGUUAUAG against USP47 | 0.264 |
| UUGGGAGUGAAAACAGAGG against OR8B2 | -3.41 |
| UAUACGAUAAUGAAAUUCC against SPINK13 | 0.358 |
| AACAUAACAGUUGAAGUGA against TMEM244 | -0.604 |
| AUAGGUGCGACUCUCAUCC against SYMPK | -2.35 |
| AGAAGCAUCAUGGAGGUAG against COX14 | -1.26 |
| UGACGGCUGGUCGUGAUCU against SPDYE2 | 0.00759 |

| Sequence | seed-corrected z-score |
| --- | --- |
| UUGGUGAAUAAAUAUCAUC against ZBTB25 | 0.411 |
| ACUCUUAUCAGGCACAUCC against IMPAD1 | -0.93 |
| UCACAGAUGCCUGUAAAUG against TSACC | -0.571 |
| UUUGAUUUGGUUGUGACCC against ZYX | -0.301 |
| UCUCUGAUGAGCAUUAAGG against ZNF26 | -0.977 |
| UAACAUCUUCGAACUGCGG against MAU2 | -1.35 |
| UCUCUAAAAGGUGUCUUGC against SH3RF2 | 0.606 |
| AUACAGAACAUAGUGGUUG against PSMD3 | -1.41 |
| UACAAUACUAUUUCGAAUC against ZNF44 | -0.235 |
| UUCGAAAUGCCUGAUAGCC against P3H2 | 0.287 |
| UGUCAGUAUAGCACAGAUC against EFTUD2 | -2.05 |
| UGUUCAGUUGCUAAAAUGG against KLRC1 | 0.773 |
| AACCAUACUACAGUCAAUC against TIMM17A | 0.0529 |
| UUCGUGGGUAGCCAUGACC against F8A2 | 0.752 |
| GUCUCUGGUACCUGUGUGC against LOC440300 | -0.25 |
| UAAUGGGCACGAAUGACGG against ST8SIA3 | 0.274 |
| UGAUGAAGUAGGUCACGGC against SLC29A4 | 0.41 |
| UCUGCUUGUAGUGAAAGUC against DUSP9 | -3.42 |
| UUGGGUUGGAAGUCCACUG against SF3A1 | -2.15 |
| UGGUUGUUUAAGUCGACUG against USP33 | -2.43 |
| UAGGAAACCAAGCACAUCU against SH3BGRL | 1.88 |
| AUCGGUCACAAAUUGUGGG against ABCE1 | -2.31 |
| ACAUCUGUCAGGGUCAUCG against NOD1 | -0.0205 |

| Sequence | seed-corrected z-score |
| --- | --- |
| AUUAGAACUACAGCUCUCG against LOC648999 | 0.638 |
| UGUUGUCAAAACCACUGCC against CTBP1 | -1.98 |
| UAUGUUGUCACUAGUCAGC against PNPLA7 | -0.38 |
| UUCAGUACAUCUCUGCAGG against RDH12 | 0.532 |
| UGUGGUUGAAGAGGCUUGU against TMEM39B | -2.3 |
| UGUACUUUGGAACUAGUCC against ENKUR | 0.00323 |
| AGAUGUGAUAGUGCUCUGG against TMEM52B | -2.02 |
| UCUCGAAUGAGAAUGCUCC against CSTF3 | -0.0852 |
| UAUGCGCUUUGAGACUAGC against ZNF236 | -0.344 |
| UUCCGUACAAAAUUGUGCA against ARAF | -0.24 |
| UUUGUAGAGAAGUUUCACC against ZNF517 | 0.211 |
| UCUGCGUACUCAUCCAUCC against GALNT10 | 0.408 |
| AUAGUUAAUUGAAUUUCGG against BMPR2 | -0.638 |
| UAUAGUUACAUGACUGCUG against SNU13 | -6.52 |
| UUGAUGGAUAGUCAUCACG against RBMX | -0.224 |
| UGAGCUCUGAGAAUUGAGG against POM121 | 0.483 |
| UAGAUAAUCUUGAACCUUC against UGP2 | 0.118 |
| UUAGUGAUCUGAUAGUGGG against POGLUT1 | 0.238 |
